Assay outcomes from PubChem.
Shown are actives, neighbours in structure and some others; about 1.2% of the full set was active somewhere.
RGS7-Gao – human RGS7-Galphao interaction regulation. P09471. Multiplexed bead flow cytometry, RGS7-Galphao binding; actives lie on both sides. binding response (% of control), % at 10 µM. 220,000 compounds, 0.35% hits; in the data active = binding response below about 49% or above about 150%; inconclusive = no clear call, values can overlap the other calls; inactive = in between;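 note: fluorescent Galphao held in activated GDP-AlF4 state binding bead-coupled RGS7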
Target sequence (P09471 whole entry, looked up): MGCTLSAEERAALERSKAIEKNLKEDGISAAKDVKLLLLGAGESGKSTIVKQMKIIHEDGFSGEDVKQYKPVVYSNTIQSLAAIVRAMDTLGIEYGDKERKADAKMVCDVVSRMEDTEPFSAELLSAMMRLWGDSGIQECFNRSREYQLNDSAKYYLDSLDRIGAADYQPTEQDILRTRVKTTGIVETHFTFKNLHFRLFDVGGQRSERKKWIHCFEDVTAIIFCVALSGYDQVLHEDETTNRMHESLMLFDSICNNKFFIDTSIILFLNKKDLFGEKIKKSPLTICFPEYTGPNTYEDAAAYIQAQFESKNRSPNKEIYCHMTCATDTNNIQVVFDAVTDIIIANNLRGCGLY
RGS16-Gao HTS – RGS16-Galphao interaction regulator (human) | bead-based flow cytometry RGS16-Galphao binding, fluorescence; actives lie on both sides | binding response (% of control), % at 10 µM | 220,000 compounds, 0.38% hits;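 note: Galphao activated by GDP with aluminum fluoride before binding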
GSH bead fluor – GSH bead compound fluorescence profile; GSH beads flow cytometry, compound fluorescence 488/530 nm; hits give high values; fluorescence (KMESF) at 10 µM; 190,000 compounds, 0.25% hits; AID 1776; in the data active = fluorescence above about 89;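 note: glutathione beads carrying GST-tagged Bcl family fusion proteins plus one bare bead set; values are compound well signal with DMSO vehicle wells as background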
RGS4-Gao reg – human RGS4-Galphao interaction regulation; Multiplexed bead flow cytometry, RGS4-Galphao binding; actives lie on both sides; binding response (% of control), % at 10 µM; 220,000 compounds, 0.33% hits; AID 1415; in the data active = binding response below about 49% or above about 150%; inactive = in between;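 note: fluorescent Galphao activated with aluminum fluoride binding bead-coupled RGS4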
RGS8-Gao – human RGS8-Galphao interaction regulation. P09471. multiplexed bead flow cytometry, RGS8-Galphao binding; actives lie on both sides. response (percent of control binding), % at 10 µM. 220,000 compounds, 0.34% hits. AID 1423; in the data active = response below about 60% or above about 140%; inactive = in between;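 note: Galphao activated as the GDP aluminium fluoride complex binding bead-coupled RGS8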
Avidin fluor – compound fluoresces at 488/530 nm on avidin beads. fluorescence (KMESF) at 10 µM. compound fluorescence 488/530 nm, flow cytometry; hits give high values. 220,000 compounds, 0.38% hits; in the data active = fluorescence above about 47
RGS-Gao – RGS4-Galphao interaction regulator (human) | multiplexed bead flow cytometry, RGS–Galpha-o binding | shares compounds with RGS16-Gao HTS | RGS4–Galpha-o binding response, % at 10 µM | 1,600 compounds, 99% hits;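 note: fluorescently labeled Galpha-o bound to GDP with aluminium fluoride binding biotinylated RGS beads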
Biotin-avidin – interferes with biotinylated probe binding to avidin beads; shares compounds with RGS16-Gao HTS; streptavidin beads, fluorescein-biotin binding, flow cytometry; inhibition, % at 10 µM; 1,700 tested, under 10 active;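 active = inhibition above 50%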;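 note: median green fluorescence of gated singlet beads compared with DMSO control wells; 0% = DMSO wells and 100% = complete loss of bead fluorescence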
RGS8-Gao single – RGS8-Galphao interaction regulation, single point confirmation. shares compounds with RGS16-Gao HTS. bead-based flow cytometry RGS8-Galphao binding, fluorescence; actives lie on both sides. binding response (% of control), % at 10 µM. 1,700 compounds, 3% hits; in the data active = binding response below about 72% or above about 130%; inactive = in between;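 note: Galphao activated as GDP AlF4 complex before binding bead RGS8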
RGS7-Gao confirm – confirmation of regulators of human RGS7-Galphao interaction | 1,700 compounds, 7.8% hits | response (percent of control binding), % at 10 µM | shares compounds with RGS16-Gao HTS | bead-based flow cytometry RGS7-Galphao binding; actives lie on both sides; in the data active = response below about 75% or above about 130%; inactive = in between;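 note: fluorescent Galphao activated with GDP and aluminum fluoride binding bead-coupled RGS7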
RGS16-Gao conf – confirmation of regulators of human RGS16-Galphao interaction; shares compounds with RGS16-Gao HTS; bead-based flow cytometry, RGS16-Galphao binding; actives lie on both sides; response (% of control binding), % at 10 µM; 1,700 compounds, 4% hits; in the data active = response below about 74% or above about 130%; inactive = in between;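 note: Galphao activated as the GDP aluminium fluoride complex binding bead-coupled RGS16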
RGS4-Gao confirm – confirmation of regulators of human RGS4-Galphao interaction; shares compounds with RGS16-Gao HTS; RGS4-Galphao binding, multiplexed bead flow cytometry; actives lie on both sides; binding response (% of control), % at 10 µM; 1,700 compounds, 4% hits; AID 1840; in the data active = binding response below about 74% or above about 130%; inactive = in between
RGS19-Gao single – RGS19-Galphao interaction regulation, single point confirmation; 1,700 compounds, 5% hits; response (percent of control binding), % at 10 µM; AID 1841; shares compounds with RGS16-Gao HTS; bead-based flow cytometry RGS19-Galphao binding; actives lie on both sides; in the data active = response below about 50% or above about 160%; inactive = in between;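 note: 100% = no compound control and 0% = blank background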
Target sequence (P09471 whole entry, looked up): as above
Target sequence (P49795 whole entry, looked up): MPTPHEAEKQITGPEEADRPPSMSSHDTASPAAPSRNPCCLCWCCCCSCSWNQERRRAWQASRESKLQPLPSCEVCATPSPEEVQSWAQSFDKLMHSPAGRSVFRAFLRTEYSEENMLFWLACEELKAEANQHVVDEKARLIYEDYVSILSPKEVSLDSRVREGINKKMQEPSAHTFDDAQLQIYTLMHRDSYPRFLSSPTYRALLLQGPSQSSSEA
The depositor's hits bear a star; ? = inconclusive; . = no result given; [ ] = remark or other dose. Unless noted, the rule behind the calls is not given here.

SMILES	RGS7-Gao	RGS16-Gao HTS	GSH bead fluor	RGS4-Gao reg	RGS8-Gao	Avidin fluor	RGS-Gao	Biotin-avidin	RGS8-Gao single	RGS7-Gao confirm	RGS16-Gao conf	RGS4-Gao confirm	RGS19-Gao single
Cc1ccc(NC(=O)c2cccc(OCc3c(C)noc3C)c2)cc1	99	103	10	100	103	8	.	.	.	.	.	.	.
CCN(CC)C1=CC2=CC(=C(C#N)C#N)CCC2CC1 (stereo not given)	142	168	18	165*[activator]	109	42	.	3	103	167*[activator]	125	130*[activator]	363*[activator]
CCCCc1cc(=O)oc2cc(C)c(CN3CCCC3)c(O)c12	160*[activator]	175*[activator]	29	139	129	15	139*	1	93	90	92	92	61
COc1ccccc1-c1nnc2n1N=C(c1ccc(O)c(O)c1)CS2	47*	22	9	56	59*	4	56*	-2	91	83	87	91	89
CCc1nnc(NC(=O)Cn2ccc(C(F)(F)F)n2)s1	99	104	12	107	101	18	.	.	.	.	.	.	.
CC(C)CN(C(=O)CN1CCOCC1)c1c(N)n(CC(C)C)c(=O)[nH]c1=O	106	157	14	105	115	19	.	.	.	.	.	.	.
COc1ccc(Cl)cc1N(CC(=O)N/N=C/c1ccc(OC(C)C)cc1)S(=O)(=O)c1ccc(C)c([N+](=O)[O-])c1	93	103	5	100	104	12	.	.	.	.	.	.	.
Cc1ccc(Cn2c(SCC(=O)N3CC(=O)Nc4ccccc43)nc3ccccc3c2=O)cc1	101	106	16	101	101	7	.	.	.	.	.	.	.
CSc1ncccc1C(=O)Nc1nc2c(C)cccc2s1	102	109	4	101	104	13	.	.	.	.	.	.	.
COc1ccc(OC)c(/C(O)=C/C(=O)C(=O)Nc2cc(C)ccc2OC)c1	68	710	29	49*	82	-1	.	0	89	75*	87	84	127
Cc1[nH]n(-c2ccccc2)c(=O)c1/C=N/Nc1nncc(-c2ccccc2)n1	.	.	17	.	.	.	.	1	95	89	91	93	59
CCC(CC)=N/N=C/c1c(O)n(CC)c2cc(C3=NNC(=O)CC3)ccc12	77	24*	16	80	67	12	80*	1	105	100	110	100	110
CC(CSc1nnnn1-c1ccccc1)Cn1c(N2CCCC2)nc2c1c(=O)[nH]c(=O)n2C (stereo not given)	94	55	9	92	81	2	.	.	.	.	.	.	.
OC(c1ccc(Cl)cc1)C(O)c1nc2ccccc2[nH]1 (stereo not given)	109	303	60	121	141*[activator]	4	121*	.	.	.	.	.	.
Cc1ccc(C(c2sc3nc(C)nn3c2O)N2CCN(C(=O)c3ccco3)CC2)cc1 (stereo not given)	100	23*	14	97	76	4	97*	0	99	96	99	99	90
CCO[C@@H]1OC(C(=O)N2CCN(Cc3ccc4c(c3)OCO4)CC2)=C[C@H](c2cn(C(C)=O)c3ccccc23)[C@H]1CCCO	167*[activator]	123	19	137	107	7	137*	-1	105	104	109	105	111
N#CC(C#N)=C1C=C2C=C(N3CCCCC3)CCC2CC1 (stereo not given)	186*[activator]	173	99*	161*[activator]	110	84*	.	1	105	137*[activator]	117	120	190*[activator]
COc1ccccc1NC(=O)CN1CCN(CC(=O)Nc2ccc3c(c2)OCO3)CC1	112	348	57	119	142*[activator]	4	119*	.	.	.	.	.	.
CCOC(=O)C1CCN(C(=O)CSc2ccc(Cl)cc2)CC1	55	8.3*	15	49*	49*	2	.	0	106	103	105	105	100
CCN(CC)c1ccc(/C=N\N2CCN(Cc3ccc(C)cc3)CC2)cc1	106	109	20	105	103	12	.	.	.	.	.	.	.
O=C1N(C2CCCC2)C[C@@H]2C[C@@H](c3cccn3-c3nccs3)N3CCC[C@@]123	97	99	19	97	99	6	.	.	.	.	.	.	.
O=C(Nc1ccccc1)Nc1nccs1	97	101	14	98	103	34	.	.	.	.	.	.	.
COC(=O)c1ccc(C(=O)OC)c(NC(=O)CSc2ccccn2)c1	157*[activator]	101	21	107	100	87*	107*	1	98	101	100	100	108
CCCC[n+]1ccn(-c2nc3ccccc3nc2[N-]S(=O)(=O)c2ccccc2)c1	.	172	40	134	101	.	.	0	101	99	102	99	93
O=C(CCNC(=O)c1ccco1)NCc1ccccc1	.	.	43	.	.	.	.	0	103	106	106	106	98
NC(=O)NC(CC(=O)NCCCc1ccccc1)c1ccc(Cl)cc1 (stereo not given)	?	100	.	97	97	7	.	.	.	.	.	.	.
COCCSc1ccccc1C(=O)N1CCCC(C)C1 (stereo not given)	?	102	17	102	101	9	.	.	.	.	.	.	.
CCOC(=O)C1(C(F)(F)F)N=C(C(F)(F)F)Nc2ccccc21 (stereo not given)	99	101	23	99	101	11	.	.	.	.	.	.	.
COc1ccc(-n2c(C)c([N+](=O)[O-])c3ccc(O)c(CN4CCCCC4)c32)cc1	79	-307	10	25*	92	8	.	0	101	108	100	103	84
COc1ccccc1C(=O)N1CCNC(=O)C1CC(=O)Nc1cccc(C)c1 (stereo not given)	240*[activator]	115	10	103	101	143*	103*	-3	100	100	100	101	101
